# Source: PubChem BioAssay AID485297 (National Center for Advancing Translational Sciences (NCATS), 2010)
# Screen size: about 320,000 compounds; about 9,100 (2.8%) were called active. Inconclusive results (about 3%) are left out. Many of the other results were omitted from the sample, so actives are more common in it than they were. A number with no mark means an inactive call. Calls follow the shape of the dose curve; as a rule, active = well fitted activation curve with a large enough effect; inconclusive = small, poorly fitted or top-dose-only effect; inactive = no such curve, though single readings can be large or run the other way.
# Assay: qHTS Assay for Rab9 Promoter Activators; also: nearly all actives have a fitted effect of over 60% in size; as to activation, negative = inhibition: % of control where 0% means no effect
# Conditions: Huh7 Rab9 promoter-luciferase reporter, luminescence, 24 h; series mostly up to 9.22 µM; activation, negative = inhibition: at the top concentration
# Excerpt: NIH Chemical Genomics Center [NCGC] NIH Molecular Libraries Probe Production centers Network [MLPCN] MLPCN Grant: MH089537-01 Assay Submitter (PI): Yiannis A. Ioannou NCGC Assay Overview: Niemann Pick Type C (NPC) is a rare neurodegenerative lipidosis that is characterized by lipid storage in the endosomal/lysosomal system. Treatment modalities for this devastating disease are currently non-existent due to the severe obstacles associated with accessing the central nervous system with proteins or genes (Ioannou, 2000). We have developed a new paradigm, termed "Orphan Receptor Bypass Therapy" (ORByT), to address these disorders. This paradigm posits the existence of endogenous "suppressor" proteins whose expression can dramatically improve LSD pathogenesis. The goal is the identification/discovery of small chemical compounds that can modulate the expression of these proteins and provide a new treatment modality for these devastating disorders. One such protein whose overexpression reverses aspects of the NPC phenotype is Rab9. We have developed and optimized a cell based luciferase reporter assay in 1536 well format for the identification of up-regulators of the Rab9 promoter.
# The Rab9 promoter is cloned in front of the luciferase reporter gene, therefore […] promoter activation results in luciferase expression. Frozen stock of the Rab9 promoter transfected Huh7 cells were obtained from the laboratory of Dr. Yiannis Ioannou (The Mount Sinai School of Medicine, New York, NY). Cells were propagated and maintained at NCGC in medium containing RPMI-1640 supplemented with 10% FBS, 2mM L-glutamine, and 50ug/ml penicillin/streptomycin. Cells were harvested in and plated for assays in OP-MEM I reduced-serum medium supplemented with 10% FBS. The Amplite luciferase reporter gene assay kit was purchased from ABD Bioquest and prepared/stored according to manufacturers recommendations. qHTS Assay Setup: 1.Dispensed 5ul of Huh7 cells stably expressing Rab9-luciferase at a density of 1500 cells per well 1536-well plates. 2.Incubate cells at 37C, 5% CO2, and 95% humidity for 2 hours. 3.Transferred 23nl per well of compound in DMSO solution. 4.Incubated at 37C, 5% CO2, and 95% humidity for 24 hours. 5.Dispensed 3ul per well of Amplite reagent(ABD Bioquest) per well. 6.Incubate at ambient for 10 minutes. 7.Read using the luminescence protocol on the ViewLux plate reader (Perkin Elmer).
# Potency is read from the fitted curve at half-maximal effect.
SMILES,Potency,"activation, negative = inhibition [%]"
O=C(C[n+]1cc(Br)cc2ccccc21)c1ccc(F)cc1,,-0.744
Cc1ccc(S(=O)(=O)CCC(=O)OCC(=O)NCCc2ccc(S(N)(=O)=O)cc2)cc1,,-4.91
Cn1cc([N+](=O)[O-])c(C(=O)Nc2cnn(Cc3ccc(F)cc3)c2)n1,,-0.795
CC(C)n1ncc2c(C(=O)Nc3ccc(CC#N)cc3)cc(C3CC3)nc21,,-8.64
CC(=O)c1cc(C#N)c(SCC(=O)C(C)(C)C)nc1C,2.51 µM (active),
O=C(Nc1ccc(S(=O)(=O)N2CCCC2)cc1Cl)C1=COCCO1,,2.73
Cc1cc(C)nc(Nc2ncn[nH]2)n1,,-0.93
COc1cccc(NC(=O)c2cc(S(=O)(=O)N3CCc4ccccc43)cn2C)c1,,-7.88
CC(C)(C)n1ncc2c(=O)n(Cc3c(Cl)cccc3Br)cnc21,,-2.66
COc1ccc(-c2cc(C(=O)NCCCN3CCOCC3)no2)cc1,,-0.694
CCCn1c(CCNc2nc(-c3ccc(OC)cc3)cs2)nc2ccccc21,,4.91
O=C(Nc1ccc(NC(=O)c2cccs2)cn1)c1ccco1,0.316 µM (active),
O=C(Nc1cccc(NC(=O)c2ccc(Br)cc2)c1)c1ccccc1,,-4.51
CCCN(C(=O)c1nc2nccc(C)n2n1)c1c(N)n(Cc2ccccc2)c(=O)[nH]c1=O,,-4.22
CCCc1nc2ccccc2c(=O)n1NC(=O)c1c(O)c2ccccc2[nH]c1=O,,-0.479
CCN(CC)S(=O)(=O)c1cc(C(=O)Nc2cc(S(=O)(=O)N3CCOCC3)ccc2N2CCCC2)ccc1F,,-1.3
O=C(CSc1nnc(Nc2ccccc2)s1)Nc1cccnc1Cl,,0.496
Oc1ccc(CN2CCN(c3ncccn3)CC2)cc1,,9.57
C=CCn1c(SCC(=O)NC(=O)Cc2ccccc2)nc2ccccc2c1=O,,-2.86
COc1ccc(NS(=O)(=O)c2ccc(C)c(C(=O)NCC(c3cccs3)N3CCOCC3)c2)cc1 (configuration not stated),,0.739
O=C1C=C(c2cccc(Cl)c2O)C[C@@H](c2ccc(F)cc2)C1,,-8.32
Cc1nonc1NC(=O)CSc1nc2ccccc2cc1C#N,,-10.5
O=C(CCc1ccccc1)Nc1ncc([N+](=O)[O-])s1,2.24 µM (active),
Brc1ccc(-c2noc(-c3ccccc3)n2)o1,1.26 µM (active),
CC(=O)c1sc(NC(=O)CCN2C(=O)C3CC=CCC3C2=O)nc1-c1ccccc1 (configuration not stated),,2.81
CCC(=O)c1cc(F)ccc1OCC(=O)Nc1ccc2c(c1)OCCO2,,1.71

SMILES,Potency,"activation, negative = inhibition [%]"
COc1ccccc1-c1nnc(SCC(=O)N2CC(C)CC(C)C2)o1 (configuration not stated),,-1.74
COc1ccc(-c2csc(Cc3nc(O)cs3)n2)cc1,1 µM (active),
COc1ccc(OC)c(/C=C/C(=O)OCC(=O)Nc2ccc3c(c2)OCCO3)c1,,8.75
CCC(=O)c1ccc(OCC(=O)OCC(=O)N2CCc3ccccc3C2)cc1,,-1.46
CC(=O)c1cc(C#N)c(N2CC(C)OC(C)C2)nc1C (configuration not stated),,-9.19
Cc1c(NC(=O)Nc2ccccc2)cccc1[N+](=O)[O-],,-9.25
COc1ccccc1C(=O)NCCC(=O)N(C)Cc1cccnc1,,-4.93
COc1ccc(OCc2cccc(C(=O)N3CCCC3)c2)cc1,0.398 µM (active),
CCN(c1ccccc1)S(=O)(=O)c1cccc(C(=O)NCc2ccccc2CN2CCOCC2)c1,,-2.11
CS(=O)(=O)N1CCc2nc(-c3ccccc3)sc2C1,1.58 µM (active),
CC(NC(=O)Nc1ccc2c(c1)OCO2)c1ccncc1 (configuration not stated),,-3.45
CN(CC(=O)NCC(c1ccccc1)N1CCCC1)S(=O)(=O)c1ccc(Cl)cc1 (configuration not stated),,-1.75
CC(=O)c1sc(N)nc1C,,0.837
CC(C)(C)OC(=O)N/N=C/c1ccc(C(=O)O)cc1,,10.3
CCN(C(=O)CSc1ncnc2sccc12)c1c(N)n(Cc2ccccc2)c(=O)[nH]c1=O,,-3.4
O=C(COC(=O)C1CC2CCCC(C1)C2=O)NC(=O)c1ccccc1 (configuration not stated),,17.8
Cc1cccnc1CC(C)NC(=O)c1cc(COc2cncc(Cl)c2)on1 (configuration not stated),,21.8
Cc1ccc(OC(=O)c2c(C)nn(-c3ccccc3)c2C)cc1,3.16 µM (active),
CCN(CC(=O)Nc1ccc(OC)cc1)C(=O)c1ccc(=O)n(Cc2ccccc2)n1,,1.5
Cc1cc(/C=N/NC(=O)c2cccnc2)c(C)n1CC(C)C,2.82 µM (active),
O=S(=O)(NCCCN1CCOCC1)c1ccc(F)c(Cl)c1,,-4.67
CC(=O)c1sc(NC(=O)C2=NN(c3ccccc3)C(=O)CC2)nc1C,,0.789
CCOc1ccc(S(=O)(=O)N2CCCCC2)cc1NC(=O)CN1CCCC1c1cccs1 (configuration not stated),,-24.3
Cc1nc(N2CCCCC2)sc1C=O,,-3.8
COc1ccc(OC)c(/C=C/C(=O)c2ccc3c(c2)OCO3)c1,,-4.56
CN(CC(=O)Nc1ccc(F)c(F)c1F)C(=O)C1CC(=O)N(C2CCCC2)C1 (configuration not stated),,-3.87
